# Measured values from publication PMC7862700, “An all-to-all approach to the identification of sequence-specific readers for epigenetic DNA modifications on cytosine”.
# What was measured:
# Test in all cases: DAPPL (digital affinity profiling via proximity ligation, sequencing); 10 mM Tris-HCl pH 7.5, 50 mM NaCl, 1 mM DTT, 4% glycerol, room temperature, 30 min; GST-TFs on glutathione beads, 16-mer random dsDNA library, 0.1% formaldehyde crosslink after washing; high values mean tight binding
# Details in all cases: protein: recombinant; tags: N-terminal GST; dsDNA, one strand shown
# ELK1 = target: T1, ELK1 (Homo sapiens, UniProt P19419 1-428)
# T1 sequence: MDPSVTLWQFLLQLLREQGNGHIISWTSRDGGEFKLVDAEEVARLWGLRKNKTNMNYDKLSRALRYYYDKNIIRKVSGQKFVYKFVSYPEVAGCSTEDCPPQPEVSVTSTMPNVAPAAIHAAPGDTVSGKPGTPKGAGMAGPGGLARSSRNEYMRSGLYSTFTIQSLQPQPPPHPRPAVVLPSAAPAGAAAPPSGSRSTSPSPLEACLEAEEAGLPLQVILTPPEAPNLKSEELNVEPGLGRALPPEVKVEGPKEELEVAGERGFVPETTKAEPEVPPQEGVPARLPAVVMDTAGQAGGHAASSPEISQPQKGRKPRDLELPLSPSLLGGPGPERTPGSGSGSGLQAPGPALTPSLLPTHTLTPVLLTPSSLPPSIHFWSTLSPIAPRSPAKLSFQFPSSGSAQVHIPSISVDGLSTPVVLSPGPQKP
# Procedure, shortened: (§1)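 Pools were built from human transcription factors expressed in yeast as GST fusions, captured on glutathione beads and DNA-barcoded, along with a tag-only sample. Incubation with 200 nmole of a 16-mer random double-stranded DNA library lasted 30 min at room temperature in Tris/NaCl/DTT/glycerol buffer, and was followed by washing, 0.1% formaldehyde crosslinking, proximity ligation, PCR amplification and Illumina NextSeq500 sequencing. Binding signal is the quotient of each hexamer's read frequency for a factor and its frequency for the tag-only sample.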
# ERG = target: T2, ERG (Homo sapiens, UniProt P11308 1-479)
# T2 sequence: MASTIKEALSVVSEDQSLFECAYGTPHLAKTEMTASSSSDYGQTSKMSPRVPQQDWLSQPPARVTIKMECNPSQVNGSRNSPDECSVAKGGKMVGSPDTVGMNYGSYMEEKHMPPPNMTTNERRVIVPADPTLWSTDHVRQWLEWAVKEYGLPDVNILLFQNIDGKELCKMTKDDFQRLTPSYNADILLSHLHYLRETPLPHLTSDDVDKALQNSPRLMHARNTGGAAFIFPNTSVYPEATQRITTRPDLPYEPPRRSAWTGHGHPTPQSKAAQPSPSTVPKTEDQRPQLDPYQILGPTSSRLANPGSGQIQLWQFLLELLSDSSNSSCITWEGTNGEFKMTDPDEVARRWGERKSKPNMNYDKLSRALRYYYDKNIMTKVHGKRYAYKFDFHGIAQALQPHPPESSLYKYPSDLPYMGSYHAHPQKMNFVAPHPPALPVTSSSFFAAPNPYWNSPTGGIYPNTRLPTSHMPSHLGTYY
# Procedure, shortened: as §1
# ELF1 = ELF1 (Homo sapiens, UniProt P32519 1-619)
# Chain of ELF1 (P32519 whole entry): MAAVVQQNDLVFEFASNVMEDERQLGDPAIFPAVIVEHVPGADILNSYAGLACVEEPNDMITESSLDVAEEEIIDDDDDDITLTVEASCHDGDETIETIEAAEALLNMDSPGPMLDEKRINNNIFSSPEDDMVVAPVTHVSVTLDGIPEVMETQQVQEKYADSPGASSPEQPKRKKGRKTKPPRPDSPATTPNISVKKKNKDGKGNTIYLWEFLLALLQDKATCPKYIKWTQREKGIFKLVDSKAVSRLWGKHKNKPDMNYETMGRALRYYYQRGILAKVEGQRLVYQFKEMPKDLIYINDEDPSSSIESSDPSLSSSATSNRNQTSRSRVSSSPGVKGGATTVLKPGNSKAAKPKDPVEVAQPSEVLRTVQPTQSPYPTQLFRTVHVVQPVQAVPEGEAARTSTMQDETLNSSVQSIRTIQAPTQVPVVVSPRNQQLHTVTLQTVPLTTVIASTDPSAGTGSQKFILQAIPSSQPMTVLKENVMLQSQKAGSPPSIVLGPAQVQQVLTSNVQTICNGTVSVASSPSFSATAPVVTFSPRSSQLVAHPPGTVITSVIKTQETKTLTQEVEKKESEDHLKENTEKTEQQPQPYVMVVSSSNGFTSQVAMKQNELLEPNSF
# Procedure, shortened: as §1
# EHF = target: T3, EHF (Homo sapiens, UniProt Q9NZC4 1-300)
# T3 sequence: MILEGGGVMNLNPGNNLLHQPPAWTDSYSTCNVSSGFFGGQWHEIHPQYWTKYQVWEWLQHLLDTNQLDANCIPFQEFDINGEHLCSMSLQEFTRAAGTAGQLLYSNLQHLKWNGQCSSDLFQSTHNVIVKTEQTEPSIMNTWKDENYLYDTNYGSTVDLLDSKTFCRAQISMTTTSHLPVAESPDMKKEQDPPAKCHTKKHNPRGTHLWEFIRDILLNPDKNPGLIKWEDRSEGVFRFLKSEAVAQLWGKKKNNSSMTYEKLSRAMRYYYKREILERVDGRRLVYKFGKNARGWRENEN
# Procedure, shortened: as §1
# SPIB = SPIB (Homo sapiens, UniProt Q01892 1-262)
# Chain of SPIB (Q01892 whole entry): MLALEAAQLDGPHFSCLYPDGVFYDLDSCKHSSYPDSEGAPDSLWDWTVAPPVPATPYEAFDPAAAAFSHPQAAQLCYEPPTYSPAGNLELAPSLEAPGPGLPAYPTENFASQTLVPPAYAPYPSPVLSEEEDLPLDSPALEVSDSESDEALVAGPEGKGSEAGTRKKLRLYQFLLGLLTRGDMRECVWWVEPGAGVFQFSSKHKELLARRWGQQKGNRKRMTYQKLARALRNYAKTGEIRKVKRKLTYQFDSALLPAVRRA
# Procedure, shortened: as §1
# FEV = target: T4, FEV (Homo sapiens, UniProt Q99581 1-238)
# T4 sequence: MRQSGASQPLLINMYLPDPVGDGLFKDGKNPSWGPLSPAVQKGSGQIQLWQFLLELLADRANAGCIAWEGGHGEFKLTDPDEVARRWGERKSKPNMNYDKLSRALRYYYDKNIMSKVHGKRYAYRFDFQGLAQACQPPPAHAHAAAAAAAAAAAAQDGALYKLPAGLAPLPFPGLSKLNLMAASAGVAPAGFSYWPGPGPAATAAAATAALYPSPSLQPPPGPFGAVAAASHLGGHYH
# Procedure, shortened: as §1
# ETV5 = ETV5 (Homo sapiens, UniProt P41161 1-510)
# Chain of ETV5 (P41161 whole entry): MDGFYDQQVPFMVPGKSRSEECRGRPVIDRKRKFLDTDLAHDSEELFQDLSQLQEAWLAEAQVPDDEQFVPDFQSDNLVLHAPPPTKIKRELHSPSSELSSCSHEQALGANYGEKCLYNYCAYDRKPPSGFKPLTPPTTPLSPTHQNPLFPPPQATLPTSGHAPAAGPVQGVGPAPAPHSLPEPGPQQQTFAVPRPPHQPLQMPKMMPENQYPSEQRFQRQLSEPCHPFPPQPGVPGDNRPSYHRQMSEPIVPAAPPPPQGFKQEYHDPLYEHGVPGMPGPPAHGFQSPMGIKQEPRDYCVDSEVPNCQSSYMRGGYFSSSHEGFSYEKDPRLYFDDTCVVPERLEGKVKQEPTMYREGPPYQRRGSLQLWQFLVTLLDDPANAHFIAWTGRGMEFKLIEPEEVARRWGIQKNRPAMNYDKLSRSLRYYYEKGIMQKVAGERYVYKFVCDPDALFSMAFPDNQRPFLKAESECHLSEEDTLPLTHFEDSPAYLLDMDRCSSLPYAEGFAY
# Procedure, shortened: as §1
# ELF4 = ELF4 (Homo sapiens, UniProt Q99607 1-663)
# Chain of ELF4 (Q99607 whole entry): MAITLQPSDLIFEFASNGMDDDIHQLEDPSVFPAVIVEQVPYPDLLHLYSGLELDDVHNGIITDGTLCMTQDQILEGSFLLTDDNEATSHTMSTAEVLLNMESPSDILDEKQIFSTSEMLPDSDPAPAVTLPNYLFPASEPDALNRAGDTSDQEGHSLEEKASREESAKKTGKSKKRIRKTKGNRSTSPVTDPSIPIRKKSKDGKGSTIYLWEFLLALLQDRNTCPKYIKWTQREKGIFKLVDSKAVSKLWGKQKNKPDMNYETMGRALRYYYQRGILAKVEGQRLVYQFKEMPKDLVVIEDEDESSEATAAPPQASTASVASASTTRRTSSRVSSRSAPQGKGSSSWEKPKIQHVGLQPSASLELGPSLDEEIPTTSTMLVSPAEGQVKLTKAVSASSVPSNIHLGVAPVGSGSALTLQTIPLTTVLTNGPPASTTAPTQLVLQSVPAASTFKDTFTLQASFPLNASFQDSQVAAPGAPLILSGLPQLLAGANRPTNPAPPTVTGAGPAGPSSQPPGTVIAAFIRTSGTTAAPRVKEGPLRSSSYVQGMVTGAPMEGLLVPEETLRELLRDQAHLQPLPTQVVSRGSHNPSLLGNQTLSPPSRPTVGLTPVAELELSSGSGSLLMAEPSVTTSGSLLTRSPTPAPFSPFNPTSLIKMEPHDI
# Procedure, shortened: as §1
# ELK4 = target: T5, ELK4 (Homo sapiens, UniProt P28324-2 1-405)
# T5 sequence: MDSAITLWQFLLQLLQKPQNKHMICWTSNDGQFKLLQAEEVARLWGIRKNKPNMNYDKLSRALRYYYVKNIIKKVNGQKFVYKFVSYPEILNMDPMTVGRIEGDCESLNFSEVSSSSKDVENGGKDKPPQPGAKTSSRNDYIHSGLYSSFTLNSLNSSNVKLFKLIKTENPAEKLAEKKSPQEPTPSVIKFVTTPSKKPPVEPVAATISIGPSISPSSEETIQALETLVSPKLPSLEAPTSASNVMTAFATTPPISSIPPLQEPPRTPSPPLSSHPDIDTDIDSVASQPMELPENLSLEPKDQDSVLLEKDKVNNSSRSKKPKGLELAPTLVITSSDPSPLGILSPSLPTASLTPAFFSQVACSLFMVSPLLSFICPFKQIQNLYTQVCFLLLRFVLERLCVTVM
# Procedure, shortened: as §1
# ETV1 = ETV1 (Homo sapiens, UniProt P50549 1-477)
# Chain of ETV1 (P50549 whole entry): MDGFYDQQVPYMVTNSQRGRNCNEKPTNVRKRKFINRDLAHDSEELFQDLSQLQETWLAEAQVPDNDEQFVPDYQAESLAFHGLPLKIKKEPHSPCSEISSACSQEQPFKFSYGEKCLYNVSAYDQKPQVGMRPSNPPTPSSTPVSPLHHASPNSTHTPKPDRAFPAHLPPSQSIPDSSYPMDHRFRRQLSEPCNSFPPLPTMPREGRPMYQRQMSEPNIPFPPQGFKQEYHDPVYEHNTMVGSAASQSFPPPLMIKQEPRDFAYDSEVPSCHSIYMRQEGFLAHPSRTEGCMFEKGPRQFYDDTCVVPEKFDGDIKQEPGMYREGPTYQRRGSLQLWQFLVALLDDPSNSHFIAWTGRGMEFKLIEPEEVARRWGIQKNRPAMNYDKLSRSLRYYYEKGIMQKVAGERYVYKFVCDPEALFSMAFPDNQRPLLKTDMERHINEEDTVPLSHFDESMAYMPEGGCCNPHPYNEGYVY
# Procedure, shortened: as §1
# ERF = target: T6, ERF (Homo sapiens, UniProt P50548 1-548)
# T6 sequence: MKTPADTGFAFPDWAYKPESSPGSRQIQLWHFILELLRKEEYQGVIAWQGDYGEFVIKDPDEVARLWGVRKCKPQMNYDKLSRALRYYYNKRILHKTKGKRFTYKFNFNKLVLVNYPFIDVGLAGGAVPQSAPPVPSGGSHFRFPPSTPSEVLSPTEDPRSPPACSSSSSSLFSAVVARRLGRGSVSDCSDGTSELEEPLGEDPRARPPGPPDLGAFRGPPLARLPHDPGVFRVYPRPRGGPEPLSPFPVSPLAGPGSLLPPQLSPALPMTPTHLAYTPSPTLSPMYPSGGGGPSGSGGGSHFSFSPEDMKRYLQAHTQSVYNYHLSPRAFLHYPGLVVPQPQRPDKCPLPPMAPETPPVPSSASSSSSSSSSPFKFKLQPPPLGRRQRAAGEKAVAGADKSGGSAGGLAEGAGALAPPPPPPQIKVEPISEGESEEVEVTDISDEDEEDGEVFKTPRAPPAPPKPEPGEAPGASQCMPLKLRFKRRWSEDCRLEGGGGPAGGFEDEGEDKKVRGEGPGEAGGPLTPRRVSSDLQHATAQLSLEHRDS
# Procedure, shortened: as §1
# ETV3L = target: T7, ETV3L (Homo sapiens, UniProt Q6ZN32 1-361)
# T7 sequence: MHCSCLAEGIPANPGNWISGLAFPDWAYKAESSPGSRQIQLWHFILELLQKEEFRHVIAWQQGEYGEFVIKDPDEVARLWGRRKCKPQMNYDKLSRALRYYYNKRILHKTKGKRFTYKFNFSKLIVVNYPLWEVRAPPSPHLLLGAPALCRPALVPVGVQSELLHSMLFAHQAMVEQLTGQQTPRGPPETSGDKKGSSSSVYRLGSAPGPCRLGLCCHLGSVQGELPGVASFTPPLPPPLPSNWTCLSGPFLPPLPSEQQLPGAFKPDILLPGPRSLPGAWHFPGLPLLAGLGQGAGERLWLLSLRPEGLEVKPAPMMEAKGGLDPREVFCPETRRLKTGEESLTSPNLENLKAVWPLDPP
# Procedure, shortened: as §1
# ETS2 = target: T8, ETS2 (Homo sapiens, UniProt P15036 1-469)
# T8 sequence: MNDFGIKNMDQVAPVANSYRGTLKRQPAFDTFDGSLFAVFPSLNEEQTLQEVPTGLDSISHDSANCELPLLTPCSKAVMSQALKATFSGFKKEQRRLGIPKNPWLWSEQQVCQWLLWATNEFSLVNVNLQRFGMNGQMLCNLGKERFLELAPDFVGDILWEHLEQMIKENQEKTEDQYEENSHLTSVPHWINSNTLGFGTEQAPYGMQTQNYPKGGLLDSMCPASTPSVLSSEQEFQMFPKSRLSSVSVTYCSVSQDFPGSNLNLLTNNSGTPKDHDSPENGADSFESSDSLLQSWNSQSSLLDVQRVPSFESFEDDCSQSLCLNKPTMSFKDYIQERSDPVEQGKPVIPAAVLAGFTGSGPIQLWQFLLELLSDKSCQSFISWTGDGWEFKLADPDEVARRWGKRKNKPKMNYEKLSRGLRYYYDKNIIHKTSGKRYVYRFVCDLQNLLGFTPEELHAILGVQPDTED
# Procedure, shortened: as §1
# SPDEF = target: T9, SPDEF (Homo sapiens, UniProt O95238 1-335)
# T9 sequence: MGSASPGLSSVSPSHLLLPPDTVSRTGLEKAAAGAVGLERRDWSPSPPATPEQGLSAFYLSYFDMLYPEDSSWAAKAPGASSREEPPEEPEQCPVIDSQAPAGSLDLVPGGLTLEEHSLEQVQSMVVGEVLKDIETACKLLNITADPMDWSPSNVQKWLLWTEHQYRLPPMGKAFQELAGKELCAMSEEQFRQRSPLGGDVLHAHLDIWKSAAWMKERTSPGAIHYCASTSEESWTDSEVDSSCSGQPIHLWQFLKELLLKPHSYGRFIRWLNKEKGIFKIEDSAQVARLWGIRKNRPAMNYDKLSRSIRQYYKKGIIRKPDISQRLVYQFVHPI
# Procedure, shortened: as §1
# ETV7 = target: T10, ETV7 (Homo sapiens, UniProt Q9Y603 1-341)
# T10 sequence: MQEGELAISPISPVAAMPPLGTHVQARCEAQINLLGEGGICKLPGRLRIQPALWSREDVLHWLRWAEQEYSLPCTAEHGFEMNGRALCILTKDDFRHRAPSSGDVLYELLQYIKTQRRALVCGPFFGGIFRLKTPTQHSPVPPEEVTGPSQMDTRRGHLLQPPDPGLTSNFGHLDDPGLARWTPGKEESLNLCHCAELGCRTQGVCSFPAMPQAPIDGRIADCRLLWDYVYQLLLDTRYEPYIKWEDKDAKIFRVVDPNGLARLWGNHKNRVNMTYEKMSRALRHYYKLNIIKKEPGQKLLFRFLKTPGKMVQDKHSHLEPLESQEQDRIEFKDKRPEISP
# Procedure, shortened: as §1
# ETV3 = target: T11, ETV3 (Homo sapiens, UniProt P41162-2 1-143)
# T11 sequence: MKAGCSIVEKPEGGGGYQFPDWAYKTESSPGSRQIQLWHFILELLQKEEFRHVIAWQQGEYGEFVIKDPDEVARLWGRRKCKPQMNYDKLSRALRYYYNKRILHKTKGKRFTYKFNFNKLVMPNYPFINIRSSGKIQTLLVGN
# Procedure, shortened: as §1
# ETV6 = ETV6 (Homo sapiens, UniProt P41212 1-452)
# Chain of ETV6 (P41212 whole entry): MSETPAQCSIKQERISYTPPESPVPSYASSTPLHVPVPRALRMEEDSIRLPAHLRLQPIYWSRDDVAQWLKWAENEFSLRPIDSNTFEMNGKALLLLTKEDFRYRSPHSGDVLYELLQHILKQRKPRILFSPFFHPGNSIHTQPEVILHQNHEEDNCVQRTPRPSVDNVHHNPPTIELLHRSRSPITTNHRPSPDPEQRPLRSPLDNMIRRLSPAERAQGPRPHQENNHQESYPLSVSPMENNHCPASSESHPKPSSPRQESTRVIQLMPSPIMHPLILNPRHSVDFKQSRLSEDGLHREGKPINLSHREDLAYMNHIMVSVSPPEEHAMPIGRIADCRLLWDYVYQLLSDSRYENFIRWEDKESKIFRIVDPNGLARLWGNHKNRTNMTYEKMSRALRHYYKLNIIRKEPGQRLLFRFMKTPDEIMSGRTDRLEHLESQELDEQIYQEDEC
# Procedure, shortened: as §1
sequence,measurement,setting,value
GGTACA,binding signal,ELK1,"1.08 fold enrichment (6-mer frequency, TF over GST control)"
same,binding signal,ERG,"1.09 fold enrichment (6-mer frequency, TF over GST control)"
same,binding signal,ELF1,"1.03 fold enrichment (6-mer frequency, TF over GST control)"
same,binding signal,EHF,"1.05 fold enrichment (6-mer frequency, TF over GST control)"
same,binding signal,SPIB,"1.11 fold enrichment (6-mer frequency, TF over GST control)"
same,binding signal,FEV,"1.03 fold enrichment (6-mer frequency, TF over GST control)"
same,binding signal,ETV5,"1.05 fold enrichment (6-mer frequency, TF over GST control)"
same,binding signal,ELF4,"1 fold enrichment (6-mer frequency, TF over GST control)"
same,binding signal,ELK4,"1.11 fold enrichment (6-mer frequency, TF over GST control)"
same,binding signal,ETV1,"1.07 fold enrichment (6-mer frequency, TF over GST control)"
same,binding signal,ERF,"1.09 fold enrichment (6-mer frequency, TF over GST control)"
same,binding signal,ETV3L,"1.04 fold enrichment (6-mer frequency, TF over GST control)"
same,binding signal,ETS2,"1.03 fold enrichment (6-mer frequency, TF over GST control)"
same,binding signal,SPDEF,"1.11 fold enrichment (6-mer frequency, TF over GST control)"
same,binding signal,ETV7,"1.11 fold enrichment (6-mer frequency, TF over GST control)"
same,binding signal,ETV3,"1.09 fold enrichment (6-mer frequency, TF over GST control)"
same,binding signal,ETV6,"1.11 fold enrichment (6-mer frequency, TF over GST control)"
